The list is not random: actives were taken first. Their share in the collection is about 11%.
SW480 rerep = DNA re-replication induction in SW480 cells; Potency, µM (highest dose often 46.1 µM), for inactives: at the highest dose re-replication activation, actives largely listed as activators; 340,000 compounds, 1.8% hits; SW480 DNA re-replication, Hoechst DNA content imaging, 48 h; note: potency is the fitted concentration of half-maximal effect; % of control where 0% means no effect; nearly all actives have a fitted effect of over 55% in size
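Treated cells incubate 48 hr (37 C, 5% CO2), are stained 40 min with Hoechst, and nuclear fluorescence is enumerated; a rise in nuclei with high DNA signal marks re-replication.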
MCF10A rerep = induces DNA re-replication in MCF 10a normal breast cells; MCF 10A DNA re-replication, Hoechst nuclear intensity, 48 h; Potency, µM (top dose mostly 46.1 µM), without a hit: at the highest dose activity, positive = re-replication, actives largely listed as activators; 350,000 compounds, 2.9% hits; note: potency is the fitted concentration of half-maximal effect; % of control where 0% means no effect; nearly all actives have a fitted effect of over 50% in size
IL-1B inflam inh = inflammasome signaling inhibition, IL-1 beta readout. activity change, % at 57.5 µM. THP-1 LPS/ATP IL-1B secretion, AlphaLISA, 16 h; active compounds read low. AID 743279. 360,000 compounds, 4.7% hits; in the data active = activity change below about -50%; inconclusive = mostly about -30% to -49%; note: % is set by controls: 0 for no effect and ±100 for the full control effect
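Secreted IL-1B measured by AlphaLISA bead assay after 16 h compound exposure of THP-1 cells; compounds (final up to 57.5 uM) added 1 h before LPS (250 ng/mL) and ATP (1.25 mM) stimulation; lower signal means less secretion.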
Gal4-VP16 FLuc = counter-screen for ROR gamma inhibitors: Gal4-VP16 reporter | Drosophila S2 Gal4-VP16 UAS-luciferase, luminescence, 20 h | Potency, µM (series often up to 53.6 µM), for inactives: top-dose activity, negative = inhibition, usual class: inhibitors | 310,000 compounds, 3.5% hits;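 note: Gal4-VP16 expression switched on by copper sulfate through the metallothionein promoter; potency is the fitted concentration of half-maximal effect; % is set by controls: 0 for no effect and ±100 for the full control effect; nearly all actives have a fitted effect of over 50% in size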
RORgamma inh = inhibitors of mouse ROR gamma transcriptional activity; 310,000 compounds, 5.4% hits; P51450; AID 2551; Potency, µM (doses to about 53.6 µM), for inactives: at the top dose activity change, negative = inhibition, usual class: inhibitors; Drosophila S2 Gal4-RORgamma UAS-luciferase reporter, 20 h; note: potency is the fitted concentration of half-maximal effect; % is set by controls: 0 for no effect and ±100 for the full control effect; nearly all actives have a fitted effect of over 60% in size
Target sequence (P51450 whole entry, looked up, the tested form may be a part): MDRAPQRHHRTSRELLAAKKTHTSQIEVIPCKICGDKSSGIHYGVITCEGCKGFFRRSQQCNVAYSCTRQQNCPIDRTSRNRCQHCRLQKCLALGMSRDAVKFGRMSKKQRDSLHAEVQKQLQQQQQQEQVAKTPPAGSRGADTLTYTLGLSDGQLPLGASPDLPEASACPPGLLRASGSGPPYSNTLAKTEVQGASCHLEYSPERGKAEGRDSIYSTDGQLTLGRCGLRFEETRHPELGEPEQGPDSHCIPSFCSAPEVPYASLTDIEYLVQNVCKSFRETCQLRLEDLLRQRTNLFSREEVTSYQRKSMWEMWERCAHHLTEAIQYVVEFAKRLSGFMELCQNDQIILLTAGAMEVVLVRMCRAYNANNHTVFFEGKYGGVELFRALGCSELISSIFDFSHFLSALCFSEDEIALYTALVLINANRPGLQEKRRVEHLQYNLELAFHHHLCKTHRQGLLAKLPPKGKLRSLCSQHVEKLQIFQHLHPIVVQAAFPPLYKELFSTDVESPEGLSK
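Drosophila Schneider cells stably carrying a metallothionein-driven Gal4 DBD–ROR gamma fusion and a UAS-Photinus luciferase reporter were exposed to compound for 1 hr, then induced with copper sulfate (700 uM final) for 20 hr at ambient temperature before luminescence reading.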
* = called active by the depositor. Unless noted, calls come from the whole dose curve; as a rule, active = well fitted curve in the direction sought with a large enough effect; inconclusive = small, poorly fitted or top-dose-only effect, or another doubt; inactive = no such curve, though single readings can be large; an effect the other way counts as inactive or inconclusive.

How did O=C(O)CC/C(=C\c1cc([N+](=O)[O-])ccc1Cl)c1nc2ccccc2s1 do in these assays?
SW480 rerep: -2.5%; MCF10A rerep: 19.2%; IL-1B inflam inh: 15.2; Gal4-VP16 FLuc: 2.3%; RORgamma inh: 3.0%

How did CC(C)(CO)CNc1ccn2nccc2n1 do in these assays?
IL-1B inflam inh: -78.5*

How did CC(=O)c1ccc(-c2cccc(C3C4C=CCCC4(C)C(=O)N3Cc3ccccc3)c2)cc1 (stereo not given) do in these assays?
Gal4-VP16 FLuc: -4.1%; RORgamma inh: -37.5%

What do the screens show for `COc1ccc(C(=O)N2CCC3(CCN(Cc4cc(C(F)(F)F)cc(C(F)(F)F)c4)CC3)CC2)cc1`?
Gal4-VP16 FLuc: -10.4%; RORgamma inh: 1.3%

Results for COc1ccc([C@H]2CC(=O)C=C(c3ccccc3-c3ccccc3)C2)cc1 ?
SW480 rerep: inconclusive; MCF10A rerep: 16.4µM*; IL-1B inflam inh: 25.8

Results for C#CCN(C[C@@H]1[C@@H](OC(=O)Nc2cccs2)[C@@H](OC(=O)Nc2cccs2)Cn2c(=O)ccc(=O)n21)S(=O)(=O)c1ccc(C)cc1 ?
IL-1B inflam inh: -106.8*

Results for Cc1ccc(-n2nnnc2SCC(=O)N(CC(C)C)c2c(N)n(CC(C)C)c(=O)[nH]c2=O)cc1 ?
SW480 rerep: 26.7%; MCF10A rerep: inconclusive; IL-1B inflam inh: -51.7*; Gal4-VP16 FLuc: 2.1%; RORgamma inh: 5.1%

How did COCCCNc1ccn2nc(-c3ccccc3)cc2n1 do in these assays?
IL-1B inflam inh: -9.8

What do the screens show for `CCOc1ncccc1C(=O)OCc1ccc(C(=O)OC)cc1`?
SW480 rerep: 7.31µM*; MCF10A rerep: 2.6%; IL-1B inflam inh: -13.6; Gal4-VP16 FLuc: inconclusive; RORgamma inh: 36.6%

What do the screens show for `O=C(c1cnccn1)N1CCC2(CC1)CN(c1cccc(-c3ccccc3)c1)C2`?
Gal4-VP16 FLuc: 5.01µM*; RORgamma inh: -3.5%

What do the screens show for `CSc1ccc(C(O)c2ncc(-c3ccc(F)cc3)[nH]2)cc1` (stereo not given)?
IL-1B inflam inh: 10.1

Results for CC(C)COc1cccc(-c2cc(C(=O)N/N=C/c3ccncc3)c3ccccc3n2)c1 ?
SW480 rerep: 3.9%; MCF10A rerep: 18.4µM*; IL-1B inflam inh: inactive; Gal4-VP16 FLuc: inconclusive; RORgamma inh: -35.8%

Results for COC(=O)C1=CN(c2ccc(C(C)(C)C)cc2)C(N)=C(C#N)C1c1ccccc1F (stereo not given) ?
IL-1B inflam inh: 20.0

What do the screens show for `C#CCOCCOCCOCCNc1nc(N2CCN(C(=O)CCCCCCCCCCNC(=O)[C@@H](CCC(=O)O)n3cc(CCCCCN)nn3)CC2)nc(N2CCN(C(=O)CCCCCCCCCCNC(=O)[C@H](CO)n3cc(CCCSC)nn3)CC2)n1`?
SW480 rerep: inconclusive; MCF10A rerep: -11.8%; IL-1B inflam inh: -55.8*

How did O=C(N/N=C/C=C/c1ccc([N+](=O)[O-])cc1)c1cccs1 do in these assays?
SW480 rerep: -1.4%; MCF10A rerep: -0.4%; IL-1B inflam inh: 12.3; Gal4-VP16 FLuc: inconclusive; RORgamma inh: 3.98µM*

Results for COc1ccccc1CNCC(=O)Nc1cc(S(=O)(=O)N2CCCCC2)ccc1C ?
SW480 rerep: 0.2%; MCF10A rerep: 21.4%; IL-1B inflam inh: -59.7*

Results for Brc1ccc(-c2csc(-c3c[nH]c4ccccc34)n2)cc1 ?
SW480 rerep: 1.7%; MCF10A rerep: inconclusive; IL-1B inflam inh: 16.2; Gal4-VP16 FLuc: 0.7%; RORgamma inh: 22.1%

What do the screens show for `Cc1cc(NC(=O)COC(=O)c2oc3c(ccc4ccccc43)c2C)no1`?
SW480 rerep: -0.3%; MCF10A rerep: inconclusive; IL-1B inflam inh: 13.2; Gal4-VP16 FLuc: 11.2µM*; RORgamma inh: inconclusive

Results for CCn1c(COC(=O)CNC(=O)c2ccccc2F)nc2cc(S(=O)(=O)N(C)C)ccc21 ?
SW480 rerep: 5.4%; MCF10A rerep: 2.0%; IL-1B inflam inh: 4.6
